FBPA Giardia inh – blocks Giardia fructose-bisphosphate aldolase activity | A8B2U2 | Potency, µM (top dose mostly 59.6 µM), hits mostly inhibitors | 290,000 tested, 0.71% active | purified Giardia FBPA; further: nearly all actives have a fitted effect of over 55% in size
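40 nM FBPA preincubated 10 min at RT with compound (up to 57.5 uM final), then substrate plus GAPDH/TPI/NAD/arsenate coupling and diaphorase/resazurin added. Fluorescence read after 20 min at RT, 525/598 nm.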
Shiga toxin inh – Shiga toxin inhibition. AID 2315. 290,000 tested, 9.2% active. inhibition, % at 38.7 µM. Vero cells, Shiga toxin protein synthesis inhibition reporter; in the data active means inhibition mostly above about 28%, no sharp cut-off; inactive means mostly below about 43%
RE007 growth inh – less growth of the S. pombe RE007 Vpr strain; 360,000 tested, 0.21% active; S. pombe RE007 Vpr strain, BacTiter-Glo ATP luminescence, 24 h; Potency, µM (titrated, usually from 92.2 µM), hits mostly inhibitors; active means well fitted falling curve with a large enough effect; inconclusive means small, poorly fitted or top-dose-only effect; inactive means no such curve, though single readings can be large or run the other way; further: nearly all actives have a fitted effect of over 50% in size
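Fission yeast strain RE007, carrying one chromosomally integrated HIV-1 vpr copy, was seeded at OD 0.01 in PMG+AL medium with 23 nL pinned compound. After 24 h at 30 °C and 99% humidity, viability was read by BacTiter-Glo luminescence.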
TbPYK inhibitor – blocks Trypanosoma brucei pyruvate kinase. TbPYK enzyme, Kinase-Glo Plus ATP luminescence, 45 min. Potency, µM (highest dose often 76.8 µM), most hits filed as inhibitors. 410,000 tested, 0.12% active; further: nearly all actives have a fitted effect of over 50% in size
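In this concentration-response screen, enzyme-free wells defined baseline while DMSO plates tracked drift. Each reaction combined TbPYK, substrate, compound and 130 uM ADP for 45 min at room temperature. Kinase-Glo Plus luminescence gave the signal.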
Cycloheximide cs – counter-screen for Shiga toxin inhibitors: cycloheximide protein synthesis inhibition; cell reporter, cycloheximide protein synthesis inhibition counterscreen; max response, %; 300,000 tested, 12% active; AID 2314; in the data active means max response mostly above about 13%, no sharp cut-off; inactive means mostly below about 14%; further: read at 38.3 µM for the half of the compounds with a filed dose
LmPK inhibitor – inhibitors of Leishmania mexicana pyruvate kinase. 290,000 tested, 0.37% active. purified LmPK, Kinase-Glo ATP luminescence, 1 h. Potency, µM (series often up to 57.5 µM), hits mostly inhibitors
Target sequence (Q27686 whole entry, looked up): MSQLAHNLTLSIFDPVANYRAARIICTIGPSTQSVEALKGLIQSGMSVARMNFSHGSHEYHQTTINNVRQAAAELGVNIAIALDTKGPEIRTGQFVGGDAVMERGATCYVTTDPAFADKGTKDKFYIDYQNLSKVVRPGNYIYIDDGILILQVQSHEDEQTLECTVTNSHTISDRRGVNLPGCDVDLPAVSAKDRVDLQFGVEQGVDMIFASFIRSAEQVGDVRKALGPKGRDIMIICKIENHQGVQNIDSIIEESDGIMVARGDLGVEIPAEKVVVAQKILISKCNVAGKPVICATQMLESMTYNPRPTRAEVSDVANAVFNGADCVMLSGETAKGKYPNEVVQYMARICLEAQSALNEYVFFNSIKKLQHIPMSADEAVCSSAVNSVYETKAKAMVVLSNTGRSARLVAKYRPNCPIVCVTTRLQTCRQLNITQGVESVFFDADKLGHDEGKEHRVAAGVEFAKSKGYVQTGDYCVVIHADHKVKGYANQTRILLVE
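Kinase-Glo luminescence read after 1 h RT reaction of 0.1 nM LmPK with 0.5 mM PEP and 0.1 mM ADP. Activity scaled between uninhibited and enzyme-free controls.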
Large screens that a line does not name were inactive. Shown is part of a subset that was picked to be rich in hits. Unless noted, the call rests on the fitted dose curve; in most records, active means well fitted curve in the direction sought with a large enough effect; inconclusive means small, poorly fitted or top-dose-only effect, or another doubt; inactive means no such curve, though single readings can be large; an effect the other way counts as inactive or inconclusive.

CCc1ccccc1NC(=O)CN(Cc1ccccc1)S(=O)(=O)c1ccc(Br)cc1	none (no result: FBPA Giardia inh, Shiga toxin inh, RE007 growth inh, Cycloheximide cs, LmPK inhibitor)
O=C(NNc1nc2ccccc2s1)Nc1ccc(F)cc1	Shiga toxin inh 85, Cycloheximide cs 62
Clc1cccc(Cl)c1CNCCCSc1ncccn1	FBPA Giardia inh inconclusive, Cycloheximide cs 7.1
CC(NC(=O)[C@H](Cc1c[nH]c2ccccc12)NC(=O)[C@@H]1Cc2ccccc2CN1)c1ccccc1 (some centres not stated)	none
COc1cccc(CNC(=O)c2ccc(C3SCCS3)cc2)c1	Cycloheximide cs 26 (no result: FBPA Giardia inh)
O=C(NC1CCCC1)c1cc(-c2ccccc2O)on1	Shiga toxin inh 91, Cycloheximide cs 34
Cc1ccc(SC2=C(Sc3ccc(C)cc3)C(=O)c3ccccc3C2=O)cc1	FBPA Giardia inh inconclusive, Shiga toxin inh 37, TbPYK inhibitor inconclusive, Cycloheximide cs 28, LmPK inhibitor inconclusive
CC(C)N(Cc1nc(-c2ccc3c(c2)OCO3)no1)Cc1nccn1C	none
Cc1cc(-c2ccccc2)c2ccc(NC(=O)C(C)(C)C)nc2n1	none (no result: Shiga toxin inh)
COc1ccccc1-c1cc(C(F)(F)F)nc(S(=O)(=O)CCCC(=O)NCc2ccc(F)cc2)n1	Cycloheximide cs 20
COc1ccc(NC(=O)COC(=O)c2c(F)cccc2Cl)cc1OC	Shiga toxin inh 76, Cycloheximide cs 41 (no result: RE007 growth inh, TbPYK inhibitor)
COc1cc(C2C(C#N)=C(N)OC3=C2C(=O)CC(C)(C)C3)ccc1OCCN1CCOCC1 (configuration not stated)	Cycloheximide cs 21
O=S(=O)(Nc1ccccc1)C1CCCCC1	none (no result: FBPA Giardia inh, Shiga toxin inh, Cycloheximide cs, LmPK inhibitor)
Brc1cccc(-c2nc3c4ccccc4ccn3c2Cc2ccsc2)c1	none (no result: FBPA Giardia inh, Shiga toxin inh, Cycloheximide cs, LmPK inhibitor)
CC(C)(C)[C@H](NC(=O)c1ccc(N)c(Cl)c1)C(=O)N1CCC[C@H]1C(=O)N[C@H](C#N)CC(=O)O	none (no result: FBPA Giardia inh, Shiga toxin inh, RE007 growth inh, Cycloheximide cs, LmPK inhibitor)
CC(=O)OCCCN1c2ccccc2Nc2nnc(-c3ccccc3)cc21	Shiga toxin inh 68, Cycloheximide cs 36
Cc1cc(NC(=O)c2nn3cccnc3c2Cl)no1	Shiga toxin inh 34, Cycloheximide cs 40
CC(C)Oc1ccc(C(=O)Nc2ccc(N(C)C)cc2)cc1	Shiga toxin inh 90, TbPYK inhibitor inconclusive, Cycloheximide cs 25
CC(=O)c1ccc(NC(=O)c2ccc(COc3ccccc3[N+](=O)[O-])o2)cc1	none
COCC(=O)N1CCC(Oc2ccc(C(=O)N3CCCCCCC3)cc2)CC1	none
CCOC(=O)N1CCN(C(=O)C2CCC(=O)N(Cc3ccccc3OC)C2)CC1 (configuration not stated)	none (no result: FBPA Giardia inh, Shiga toxin inh, Cycloheximide cs, LmPK inhibitor)
COCC(C)NC(=O)c1cc(-c2ccccc2OC)on1 (configuration not stated)	Shiga toxin inh 39, Cycloheximide cs 41
Cc1ccc(-c2cc(C(=O)N3CCC(C)CC3)c3ccccc3n2)cc1	Cycloheximide cs 17 (no result: FBPA Giardia inh)
CC(C(=O)Nc1ccc(S(=O)(=O)N2CCCCC2)cc1)N1CCN(c2ccccn2)CC1 (configuration not stated)	none (no result: RE007 growth inh, TbPYK inhibitor)
O=C(Nc1cccc(-c2nnc(-c3ccccc3)o2)c1)c1ccco1	none
Cc1ccccc1NC1=C/C(=N\S(=O)(=O)c2ccc(C(=O)O)cc2)c2ccccc2C1=O	FBPA Giardia inh 0.79µM, Shiga toxin inh 36, RE007 growth inh inconclusive
COc1ccc2nc3oc(C(=O)NC4CCN(Cc5ccccc5)CC4)cc3cc2c1	Shiga toxin inh 31
COc1ccccc1-c1nnc(-c2ccc(N3CCOCC3)cc2)o1	Shiga toxin inh 61.6, Cycloheximide cs 34.9
CC(=O)N1N=C(c2ccc(C)cc2)OC1c1cccnc1 (configuration not stated)	Shiga toxin inh 61
Cn1c(C(=O)NCc2ccccn2)cc2c(=O)n3ccccc3nc21	Shiga toxin inh 58, Cycloheximide cs 29
NNc1ccccc1C(F)(F)F	Cycloheximide cs 28
CC(C)c1cccc(-c2csc(C(O)c3cccc(Cl)c3)n2)c1 (configuration not stated)	RE007 growth inh inconclusive (no result: FBPA Giardia inh, Shiga toxin inh, Cycloheximide cs, LmPK inhibitor)
COc1ccc(C2=Nn3c(nnc3-c3ccccc3O)SC2)cc1OC	none (no result: RE007 growth inh, TbPYK inhibitor, LmPK inhibitor)
OC(CNCc1ccccn1)c1ccccc1 (configuration not stated)	none
Cc1nc(NC(=O)c2ccccc2)sc1-c1csc(NCc2ccco2)n1	none

Screening results: PubChem BioAssay, National Center for Advancing Translational Sciences (NCATS)
